CF NFkB block – inhibitors of cystic fibrosis induced NF-kB | KKLEB NF-kB-GFP reporter, PAF-induced, GFP fluorescence overnight | 0.86% of 360,000 active | inhibition, % at 5 µM;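 active = at least 50% inhibition at 5 µM, scaled per plate between neutral and stimulator controls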;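 also: PAF is a Pseudomonas aeruginosa culture filtrate used as stimulus; plate controls were PAF-stimulated DMSO wells for no effect and unstimulated DMSO wells for full effect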
LGR2 antag – inhibitors of bursicon-induced Drosophila LGR2 receptor cAMP signaling; HEK293 LGR2, CRE-luciferase, bursicon-stimulated, 4 h; 0.35% of 380,000 active; AID 720647; inhibition, % at 9.99 µM;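 active = drop in luminescence signal, shown as inhibition above about 50% in the replicate tests, limit read from the data, passing the limit was not always enough; inconclusive = probably only some replicates passing the limit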;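 also: agonist challenge used bursicon conditioned medium at about half maximal strength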
KKLEB cytotox – reduces viability of KKLEB cystic fibrosis airway cells; AID 602141; activity change (cytotoxicity), % at 5 µM; KKLEB CF airway cells viability, ATPlite luminescence, overnight; stronger effect = lower value; cells stimulated with P. aeruginosa culture filtrate; 0.36% of 360,000 active;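 active = corrected activity change at or below -50% at 5 µM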
EWS-Fli inh – EWS/Fli transcriptional activity inhibition; A673 NR0B1-luciferase reporter, viability-normalised; inhibition, % at 12.6 µM; 0.67% of 350,000 active; AID 651661;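 active = mean inhibition of at least 50% after viability correction, with every replicate also passing that limit; inconclusive = mean reaches 50% but only one of two replicates passes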;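 also: firefly luciferase signal divided by Alamar Blue viability fluorescence both relative to DMSO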
TROY NFkB inh – blocks TROY-dependent signaling in reporter cells | Q293 LMP1-TROYcd NF-kB luciferase reporter, 4 h | inhibition, % at 10 µM | 0.98% of 360,000 active | AID 1347056;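 active = compounds whose plate-normalised and pattern-corrected inhibition of the luciferase reporter signal at the single screening dose is 50% or more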
TWEAK Fn14 block – inhibitors of TWEAK-Fn14 interaction signaling; TWEAK-stimulated Fn14 reporter cells, luciferase luminescence, 8 h; inhibition, % at 10 µM; 2% of 360,000 active; in the data active = inhibition above about 50%
Starred values were filed as active, the others as inactive; u = inconclusive; x = no result shown. The list is not random: actives were taken first. Their share in the collection is about 2.6%.

SMILES	CF NFkB block	LGR2 antag	KKLEB cytotox	EWS-Fli inh	TROY NFkB inh	TWEAK Fn14 block
COc1ccc2[nH]c(=O)c(CN(Cc3cccs3)S(=O)(=O)c3c(C)ccc4nsnc34)cc2c1	97*	x	-21	x	25	61*
CC(C)(C)C1CCC(OC(=O)c2cncc(Br)c2)CC1 (stereo not given)	9	8	-1	2	71*	74*
O=C(CSc1c2c(nc3ccc(Cl)cc13)CCCC2)N1CCN(C(=O)c2ccco2)CC1	54*	17	-12	21	-7	12
O=C(/C=C/Nc1ccc(S(=O)(=O)Nc2ncccn2)cc1)c1ccc(Cl)c(Cl)c1	-12	-22	-3	4	-10	4
COc1ccc([N+](=O)[O-])cc1NC(=S)NC(NC(=O)C(c1ccccc1)c1ccccc1)C(Cl)(Cl)Cl (stereo not given)	33	x	1	x	24	63*
O=C(c1cc(-c2ccc(Cl)cc2Cl)on1)N1CCCC1	-5	75*	-26	55*	48	70*
CC(=O)N(C)C[C@@H]1Oc2cc(-c3ccccc3)ccc2S(=O)(=O)N([C@@H](C)CO)C[C@H]1C	x	-5	x	13	x	x
C[C@H](CO)N1C[C@H](C)[C@@H](CN(C)Cc2ccc3c(c2)OCO3)Oc2ccc(NC(=O)Nc3ccc(F)cc3)cc2CC1=O	x	16	x	4	x	x
CCN(CC)S(=O)(=O)c1cc([N+](=O)[O-])ccc1NNC(=O)Nc1ccc(Cl)c(Cl)c1	48	x	-32	x	54*	59*
COc1ccc(S(=O)(=O)Nc2ccc3c(c2)CC(=O)N([C@H](C)CO)C[C@H](C)[C@H](CN(C)S(=O)(=O)c2c(C)noc2C)O3)cc1	x	-12	x	10	x	x
COc1ccc2[nH]c3c(N4CCN(Cc5ccc6c(c5)OCO6)CC4)ncnc3c2c1	2	x	-14	x	51*	38
CC(=O)NC(NC(=S)Nc1ccc(N=Nc2ccccc2)cc1)C(Cl)(Cl)Cl (stereo not given)	21	x	26	x	-19	63*
Cc1ccc(C(=O)c2ccccc2C(=O)OCC(=O)Nc2ccc(SC(F)F)cc2)cc1	-1	3	2	4	22	53*
O=C(CC1CC1)Nc1ccc2c(c1)[C@@H]1C[C@@H](CC(=O)N3CCCCC3)O[C@H](CO)[C@@H]1O2	x	15	x	10	x	x
Cc1ccc(C)c(C(=O)NC(C)CCc2ccccc2)c1 (stereo not given)	-20	-2	5	-13	4	3
Cc1ccc(S(=O)(=O)N(C)C[C@H]2OCCCC[C@@H](C)Oc3ccc(NC(=O)Nc4ccccc4)cc3C(=O)N([C@H](C)CO)C[C@H]2C)cc1	x	19	x	6	x	x
FC(F)(F)c1ccc(-c2csc(-c3ccno3)n2)cc1	-15	-47	-22	-43	-39	-17
COc1cccc(-c2cccc(-c3nc(C(=O)NCc4ccc(Oc5ccccc5)cc4)cc4c3[C@@H](CCO)N(S(=O)C(C)(C)C)C4)c2)c1 (stereo not given in full)	x	-7	x	-7	x	x
CCN(CC)C1Oc2cc3c(cc2C(c2cc(OC)c(OC)c(OC)c2)C1C)OCO3 (stereo not given)	45	-34	-21	64*	21	8
Cc1ccc(NS(=O)(=O)c2cc([N+](=O)[O-])ccc2NNC(=S)Nc2cccc(Cl)c2)c(C)c1	28	x	6	x	62*	40
Cn1c(=O)c2c(nc(NCc3ccco3)n2C)n(C)c1=O	-5	x	1	x	8	15
CCCNC(=O)C[C@H]1CC[C@@H]2[C@H](COC[C@@H](O)CN2C(=O)Nc2cccc(Cl)c2)O1	x	-8	x	x	x	x
COc1ccc(Sc2ccc(-c3nc4cnccn4c3NC3CCCCC3)cc2OC)cc1	3	31	-6	16	31	62*
Cc1ccc(NC(=O)C2CC(=O)N(Cc3ccccc3)C2)cc1S(=O)(=O)N1CCCCCC1 (stereo not given)	0	5	1	x	61*	88*
C[C@H]1CCCCO[C@@H](CN(C)C(=O)Nc2ccc(C(F)(F)F)cc2)[C@@H](C)CN([C@@H](C)CO)C(=O)c2cc(NC(=O)CCC(F)(F)F)ccc2O1	x	u	x	8	x	x
SMILES	CF NFkB block	LGR2 antag	KKLEB cytotox	EWS-Fli inh	TROY NFkB inh	TWEAK Fn14 block
COC(=O)c1ccc(CSc2nc3ccccc3[nH]2)o1	15	x	-13	x	-5	-4
C[C@@H]1CN([C@H](C)CO)C(=O)c2cc(NS(C)(=O)=O)ccc2O[C@@H](C)CCCCO[C@H]1CN(C)S(=O)(=O)c1ccc(Cl)cc1	x	1	x	1	x	x
CC(C)(C)NC(=O)CN(Cc1cccs1)C(=O)C1COc2ccccc2O1 (stereo not given)	8	x	6	x	3	-1
O=C(c1cccs1)c1no[n+]([O-])c1C(=O)c1cccs1	93*	x	-94*	x	-9	6
CN(C)C(=O)[C@H]1[C@H](CO)[C@H]2Cn3c(ccc(C4=CCCC4)c3=O)[C@@H]1N2C(=O)c1ccccc1	x	11	x	-1	x	x
COc1ccc(Cl)cc1NC(=O)CN(C)CC(=O)Nc1cc(OC)c(OC)c(OC)c1	6	-13	-7	62*	6	10
CCCCCCCCCn1c2c(c(=N)c3c1CCC3)CCC2	55*	x	-62*	x	52*	46
COc1ccc2c(C(=O)CCl)c[nH]c2c1	73*	-16	-52*	23	4	53*
COc1ccccc1CNc1nc(NCc2ccc(C)cc2C)c2sccc2n1	19	x	5	x	33	33
COC(=O)Cc1[nH]n(-c2nc3ccccc3s2)c(=O)c1C(C)=O	0	-39	0	x	21	38
CC1CCCN(c2ccc3nc4ccccc4c(=O)n3n2)C1 (stereo not given)	-10	62*	-19	43	66*	37
COc1ccc(-n2c(=S)[nH]c3cc(C(=O)Nc4ccc(OC)c(OC)c4)ccc3c2=O)cc1	49	-4	-70*	x	0	-6
CCCCn1c(N)c(-c2nc3ccccc3s2)c2c([N+](=O)[O-])nn(CC)c(=O)c21	45	x	-55*	x	8	-27
CCOc1ccc(N/C(N)=N/c2nc(CSc3nnc(C)s3)cc(=O)[nH]2)cc1	17	-15	8	67*	31	-13
COc1ccc(C#Cc2ccc([C@@H]3[C@H](CO)N4CCCCN(C(=O)Nc5ccccc5)C[C@@H]34)cc2)cc1	x	-13	x	70*	x	x
COc1cccc(/C=N/Nc2ncccc2[N+](=O)[O-])c1OC	3	97*	-6	66*	75*	100*
C[C@H](CO)N1C[C@H](C)[C@H](CN(C)C(=O)CCCN(C)C)OCCCC[C@H](C)Oc2ccc(NC(=O)C3CCCCC3)cc2C1=O	x	6	x	-3	x	x
COc1cccc2c1C(=O)c1c(O)c3c(c(O)c1C2=O)C[C@@](O)(C(=O)CO)C[C@@H]3O[C@H]1C[C@H](N)[C@H](O)[C@H](C)O1	83*	x	-52*	47	5	87*
CCC(=O)c1ccc(N2CCN(C(=O)COc3ccc(F)cc3)CC2)c(F)c1	-6	x	15	x	x	81*
O=C(/C=C/c1cccc(F)c1)c1ccc(N2CCOCC2)cc1	-6	-63	-24	-27	-3	28
COCC#Cc1cnc2c(c1)C(=O)N([C@@H](C)CO)C[C@@H](C)[C@H](CN(C)Cc1ccc(-c3ccccc3)cc1)O2	x	-11	x	15	x	x

Bioassay records: PubChem, several laboratories
